# Measurements reported in ChEMBL document CHEMBL3433997, “St. Jude Leishmania screening dataset” (2016).
# Biological target: Solute carrier family 2, facilitated glucose transporter member 1 (Homo sapiens) (UniProt P11166)
# Assay: ST_JUDE_LEISH: Cytotoxicity at 2uM final concentration against transgenic Leishmania Mexicana promastigotes LmGLUT1 that are glucose transport deficient and complemented with the human glucose transporter GLUT1. Activity is measured by DNA content using SYBR green in vitro
# Type: functional
# Sequence of Solute carrier family 2, facilitated glucose transporter member 1 (Homo sapiens) (P11166 whole entry): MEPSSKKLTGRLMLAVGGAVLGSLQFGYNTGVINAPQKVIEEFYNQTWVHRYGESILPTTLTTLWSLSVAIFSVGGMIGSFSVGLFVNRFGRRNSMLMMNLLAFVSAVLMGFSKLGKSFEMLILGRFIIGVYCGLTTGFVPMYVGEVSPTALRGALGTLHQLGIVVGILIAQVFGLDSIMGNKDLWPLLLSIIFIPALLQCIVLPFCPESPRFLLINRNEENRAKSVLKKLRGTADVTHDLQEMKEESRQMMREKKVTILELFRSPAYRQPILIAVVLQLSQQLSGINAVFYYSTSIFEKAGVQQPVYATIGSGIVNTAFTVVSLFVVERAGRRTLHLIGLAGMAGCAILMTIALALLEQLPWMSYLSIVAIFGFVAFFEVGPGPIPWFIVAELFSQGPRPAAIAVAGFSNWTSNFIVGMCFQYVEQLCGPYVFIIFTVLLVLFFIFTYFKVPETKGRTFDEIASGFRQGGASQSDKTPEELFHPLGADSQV
row,Structure (SMILES),inhibition
1,Oc1ccc2ccccc2c1CNC1CCCCCC1,0.85%
2,CCN(CC)CCNc1ccnc2[nH]c3ccc(Cl)cc3c12,1.19%
3,CC(C)c1ccc(CN(C)CCCCNC(=O)c2ccc(NC(=O)c3ccc(Cl)cc3)cc2)cc1,-0.05%
4,N#Cc1ccc2[nH]cc(CN3CCC4(CC3)CN(CCNCc3ccccc3)C(=O)CO4)c2c1,2.13%
5,COc1cc(CN2CCC(CO)(Cc3cccc(C(F)(F)F)c3)CC2)c(Cl)cc1O,0.06%
6,CCN(CC)CCCC(C)Nc1c(-c2ccc(C)cc2)cnc2ccccc12 (stereo unspecified),9.89%
7,Cc1cc(N(C)CCN(C)C)nc(Nc2ccc(Cl)cc2)n1,5.23%
8,COc1ccccc1N1CCN(CCCCNC(=O)c2ccc(NC(=O)c3ccc4ccccc4c3)cc2)CC1,0.49%
9,CCCN(CCC)CCCCC(C)Nc1c2ccc(Cl)cc2nc2ccc(OC)cc12 (stereo unspecified),8.02%
10,O=C(Nc1ccc(F)c([N+](=O)[O-])c1)Nc1cc(C(F)(F)F)ccc1Cl,0.18%
11,Cc1cc(NC(=O)NCCN2CCC(NS(=O)(=O)c3cccc(Br)c3)C2)c2ccccc2n1 (stereo unspecified),1.93%
12,O=C(CCc1cccc(O)c1)NCC(NCCCNc1cc(=O)c2ccccc2[nH]1)c1cc(Br)cc(Br)c1 (stereo unspecified),8.91%
13,COc1ccc(Cn2cncc2CN(CCC(C)C)C(=O)c2ccc(Cl)nc2Cl)cc1,2.52%
14,CCc1ccc(C2CCN(CCCCNC(=O)c3ccc(NC(=O)c4ccc(Cl)cc4)cc3)CC2)c(OCC(=O)OC)c1,-0.04%
15,COc1ccc2nccc(N3CCN(CCNCc4ccc5c(n4)NC(=O)CS5)CC3)c2c1,1.43%
16,CN(C)CCOc1cc(NC(=O)Nc2ccc(-c3ccccc3)cc2Cl)ccc1I,1.19%
